Results on six targets are retold here after the supplement of paper PMC12067093, “Discovery and optimisation of a covalent ligand for TRIM25 and its application to targeted protein ubiquitination” (Chemical Science, 2025).

About 21,000 targets were measured; listed, in parts, are those with the largest changes and a random draw of the rest.

Compound in this assay: CC1Cc2ccccc2N1C(=O)C1CCCN(C1)C(=O)CCl (mixture of isomers) [TRIM25 ligand 11 (diastereomer mixture)]
The experiment in a line: probe-labelled cysteine peptide fold change vs DMSO (competition) (log2 fold change); higher = less target engagement (more negative = stronger competition). The following applies: THP-1, incubation time: 4 h.
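Further: competitive chemoproteomic profiling in live THP-1 cells with an iodoacetamide desthiobiotin (IA-DTB) probe, comparing probe-labelled peptide intensities in compound-treated cells against DMSO-treated controls.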

Sequence of UniProt O15160 (O15160 whole entry, looked up): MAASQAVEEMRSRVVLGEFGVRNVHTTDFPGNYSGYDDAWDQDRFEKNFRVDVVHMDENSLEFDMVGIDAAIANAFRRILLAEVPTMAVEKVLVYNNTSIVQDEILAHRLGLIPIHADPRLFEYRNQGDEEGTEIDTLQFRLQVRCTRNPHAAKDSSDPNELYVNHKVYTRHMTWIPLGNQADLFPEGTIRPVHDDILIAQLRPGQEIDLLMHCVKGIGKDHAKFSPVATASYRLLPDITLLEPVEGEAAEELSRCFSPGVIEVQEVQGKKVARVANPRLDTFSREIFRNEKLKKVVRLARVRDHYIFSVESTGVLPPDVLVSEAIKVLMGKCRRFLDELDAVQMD
Sequence of UniProt Q99570 (Q99570 whole entry, looked up): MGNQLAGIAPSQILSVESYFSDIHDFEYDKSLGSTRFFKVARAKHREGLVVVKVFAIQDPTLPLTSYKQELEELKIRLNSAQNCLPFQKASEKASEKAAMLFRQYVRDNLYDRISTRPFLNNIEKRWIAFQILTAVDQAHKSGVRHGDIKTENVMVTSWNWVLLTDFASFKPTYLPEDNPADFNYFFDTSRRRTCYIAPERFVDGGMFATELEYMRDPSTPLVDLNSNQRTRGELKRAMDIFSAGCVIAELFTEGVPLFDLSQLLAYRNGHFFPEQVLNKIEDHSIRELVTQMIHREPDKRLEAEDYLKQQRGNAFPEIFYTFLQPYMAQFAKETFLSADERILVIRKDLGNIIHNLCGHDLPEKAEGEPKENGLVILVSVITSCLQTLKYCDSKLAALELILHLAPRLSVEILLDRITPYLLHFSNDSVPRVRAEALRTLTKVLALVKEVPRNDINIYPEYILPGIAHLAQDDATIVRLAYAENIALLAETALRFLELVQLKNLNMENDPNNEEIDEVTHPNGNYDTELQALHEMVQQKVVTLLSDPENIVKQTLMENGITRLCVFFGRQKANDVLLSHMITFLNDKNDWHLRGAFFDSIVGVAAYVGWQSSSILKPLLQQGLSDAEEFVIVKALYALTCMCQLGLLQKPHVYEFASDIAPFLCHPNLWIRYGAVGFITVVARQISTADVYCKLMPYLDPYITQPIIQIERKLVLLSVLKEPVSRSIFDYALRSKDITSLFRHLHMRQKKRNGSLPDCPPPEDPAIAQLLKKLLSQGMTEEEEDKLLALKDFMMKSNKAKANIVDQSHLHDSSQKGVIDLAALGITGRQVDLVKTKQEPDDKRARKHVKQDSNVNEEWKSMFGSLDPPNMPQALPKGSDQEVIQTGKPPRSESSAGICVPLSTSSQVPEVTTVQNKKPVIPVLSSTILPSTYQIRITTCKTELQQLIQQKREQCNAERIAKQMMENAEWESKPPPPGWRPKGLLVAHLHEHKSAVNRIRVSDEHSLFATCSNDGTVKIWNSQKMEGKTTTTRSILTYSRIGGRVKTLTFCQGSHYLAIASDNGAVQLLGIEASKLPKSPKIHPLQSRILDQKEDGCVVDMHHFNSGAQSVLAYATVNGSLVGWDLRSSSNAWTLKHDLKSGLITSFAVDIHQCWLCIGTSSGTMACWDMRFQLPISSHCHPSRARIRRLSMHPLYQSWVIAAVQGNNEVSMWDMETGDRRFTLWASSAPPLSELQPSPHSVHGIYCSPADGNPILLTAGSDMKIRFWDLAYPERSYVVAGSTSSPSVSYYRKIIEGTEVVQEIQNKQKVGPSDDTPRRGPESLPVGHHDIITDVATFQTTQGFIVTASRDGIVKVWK
Sequence of UniProt Q9BZL4 (Q9BZL4 whole entry, looked up): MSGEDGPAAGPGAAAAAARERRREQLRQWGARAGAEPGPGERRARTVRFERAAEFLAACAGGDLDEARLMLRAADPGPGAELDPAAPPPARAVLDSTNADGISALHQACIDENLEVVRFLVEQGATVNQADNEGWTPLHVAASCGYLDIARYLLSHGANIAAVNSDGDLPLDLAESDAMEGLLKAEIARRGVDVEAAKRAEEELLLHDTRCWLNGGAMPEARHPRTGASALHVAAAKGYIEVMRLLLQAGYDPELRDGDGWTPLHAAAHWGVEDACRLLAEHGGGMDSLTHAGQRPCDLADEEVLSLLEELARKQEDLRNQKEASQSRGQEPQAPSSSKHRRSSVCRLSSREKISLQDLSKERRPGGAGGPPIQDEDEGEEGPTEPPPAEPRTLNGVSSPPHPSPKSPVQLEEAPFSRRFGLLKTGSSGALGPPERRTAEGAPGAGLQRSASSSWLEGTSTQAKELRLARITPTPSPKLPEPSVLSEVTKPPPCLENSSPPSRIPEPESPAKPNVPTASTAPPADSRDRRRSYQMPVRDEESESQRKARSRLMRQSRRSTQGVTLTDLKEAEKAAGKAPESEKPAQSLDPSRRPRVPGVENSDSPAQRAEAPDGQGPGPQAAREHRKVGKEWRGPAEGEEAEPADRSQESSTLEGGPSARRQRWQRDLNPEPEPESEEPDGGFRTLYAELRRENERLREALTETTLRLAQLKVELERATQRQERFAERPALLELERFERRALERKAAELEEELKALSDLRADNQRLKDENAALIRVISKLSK
Sequence of UniProt P12955 (P12955 whole entry, looked up): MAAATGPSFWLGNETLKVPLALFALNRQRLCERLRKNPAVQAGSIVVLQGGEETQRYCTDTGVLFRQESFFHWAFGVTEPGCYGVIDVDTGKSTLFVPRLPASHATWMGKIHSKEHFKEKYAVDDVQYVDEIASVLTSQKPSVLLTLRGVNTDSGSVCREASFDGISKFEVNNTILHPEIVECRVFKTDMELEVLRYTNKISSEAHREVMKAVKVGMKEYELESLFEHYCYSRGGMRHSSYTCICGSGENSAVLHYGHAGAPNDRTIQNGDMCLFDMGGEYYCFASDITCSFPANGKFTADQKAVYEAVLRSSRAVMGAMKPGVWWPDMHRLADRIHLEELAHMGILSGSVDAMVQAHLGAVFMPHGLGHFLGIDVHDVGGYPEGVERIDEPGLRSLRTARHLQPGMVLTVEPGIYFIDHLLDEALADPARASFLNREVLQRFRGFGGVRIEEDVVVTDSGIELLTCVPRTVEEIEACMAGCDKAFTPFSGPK
Sequence of UniProt Q9UIL8 (Q9UIL8 whole entry): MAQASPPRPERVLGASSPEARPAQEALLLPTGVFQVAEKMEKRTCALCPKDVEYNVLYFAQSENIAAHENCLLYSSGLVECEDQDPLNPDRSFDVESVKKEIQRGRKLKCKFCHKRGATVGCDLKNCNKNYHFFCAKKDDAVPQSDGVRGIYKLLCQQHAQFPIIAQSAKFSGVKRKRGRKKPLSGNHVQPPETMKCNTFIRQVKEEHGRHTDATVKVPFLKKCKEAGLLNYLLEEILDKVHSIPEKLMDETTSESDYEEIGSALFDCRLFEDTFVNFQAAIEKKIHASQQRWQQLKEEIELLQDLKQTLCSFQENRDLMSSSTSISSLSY

With “POLR1C_O15160_214_PVHDDILIAQLRPGQEIDLLMHCVK (UniProt O15160)”, the “probe-labelled cysteine peptide fold change” value (10 µM) was -0.00122 and the “probe-labelled cysteine peptide fold change” value (50 µM) is -0.0368.

As to “PIK3R4_Q99570_955_EQCNAER (UniProt Q99570)”, the “probe-labelled cysteine peptide fold change” value is -0.0631 (10 µM) and -0.105 (50 µM).

As for “PPP1R12C_Q9BZL4_297_LLAEHGGGMDSLTHAGQRPCDLADEEVLSLLEELAR (UniProt Q9BZL4)”, the “probe-labelled cysteine peptide fold change” value by setting is: (10 µM) 0.136; (50 µM) -0.278.

Regarding “PHF11_Q9UIL8_135_NYHFFCAK (UniProt Q9UIL8)”, the “probe-labelled cysteine peptide fold change” value is -0.0148 (10 µM) and 0.156 (50 µM).

As to “PEPD_P12955_158_GVNTDSGSVCR (UniProt P12955)”, the “probe-labelled cysteine peptide fold change” value (10 µM) worked out at 0.0721 and the “probe-labelled cysteine peptide fold change” value (50 µM) was -0.0568.

Regarding “PECAM1_P16284_109_CTVIVNNK (UniProt P16284)”, the “probe-labelled cysteine peptide fold change” value was found to be 0.126 (10 µM) and 0.476 (50 µM).
